The source holds several records for some structures; these can differ, active in one and inactive in another. The source made the active and inactive calls. Rule for the calls: active = hit-call score of the fitted dose curve at least 0.9, where 1 is the maximum; inactive = score below 0.9.
read-out: CD69, CD69 (gene 969); experiment: BSK_LPS_CD69: BioMAP Diversity Plus: LPS Assay for CD69 Biomarker Activity (AID 2284303); conditions: primary human HUVEC with PBMC
Description: BSK_LPS is a cell-based, multiplexed-readout assay that uses umbilical vein endothelium and peripheral blood mononuclear cells, a human vascular primary cell co-culture, with measurements taken at 24 hours after chemical dosing in a 96-well plate.BSK_LPS_CD69 is an assay component measured in the BSK_LPS assay. It measures CD69 antibody related to regulation of gene expression using ELISA technology.Data from the assay component BSK_LPS_CD69 was analyzed at the endpoint, BSK_LPS_CD69, in the positive analysis fitting direction relative to DMSO as the negative control and baseline of activity. Using a type of binding reporter, gain or loss-of-signal activity can be used to understand protein changes. To generalize the intended target to other relatable targets, this assay endpoint is annotated to the 'cytokine' intended target family, where the subfamily is 'inflammatory factor'.
The levels of cell surface (or secreted, indicated by the prefix "s") biomarker endpoints were measured by ELISA. Overt cytotoxicity to cells in confluent adherent cultures (all systems other than the BT system) was assessed by measuring total protein levels using sulforhodamine B (SRB) staining in parallel cultures at the time of biomarker measurements, indicated as SRB endpoints. For proliferation assays for adherent cell types, individual cell types are cultured at sub-confluence and relative cell numbers quantified by SRB staining at time points optimized for each system (48 h: 3C and CASM3C systems; 72 h: BT and HDF3CGF systems; 96 h: SAg system). SRB was performed by staining cells with 0.1% SRB after fixation with 10% TCA and reading wells at 560 nm.Viability and proliferation of PBMC (T cells) was quantified by Alamar Blue reduction for the SAg and BT systems. For PBMC viability (referred to as PBMC Cytotoxicity within the assay endpoint names), cells were plated (75,000/well in a 96-well plate) and then chemical samples added for 1 h before addition of activators, SEB and TSST-1 (20 ng/mL final concentration each). Cells were incubated for 90 h. Then, Alamar Blue (20 uL/well) (Invitrogen, Cat DAL1100) was added for 6 h, and the plates were read with a fluorescence microplate reader at 546/580 nm (excitation/emission). For PBMC proliferation, cells were plated and activated as above but incubated for only 16 h prior to addition of Alamar Blue. Plates were read after 6 h.

| SMILES | outcome | AC50 |
| --- | --- | --- |
| FC(F)(F)COC(OCC(F)(F)F)OCC(F)(F)F | inactive | – |
| FC(F)C(F)(F)COCC1CO1 (stereo unspecified) | inactive | – |
| C[Si](C)(C)C(F)(F)C(F)(F)C(F)(F)F | inactive | – |
| O=C(Cl)C(F)(F)C(F)(F)C(F)(F)C(=O)Cl | inactive | – |
| O=S(=O)(O)CCC(F)(F)C(F)(F)C(F)(F)C(F)(F)C(F)(F)C(F)(F)F | inactive | 9.47 µM (active) |
| OCCC(F)(F)C(F)(F)C(F)(F)C(F)(F)F | inactive | – |
| FC(F)=C(F)C(F)(F)C(F)(F)C(F)(F)C(F)(F)C(F)(F)C(F)(F)F | inactive | – |
| OC(O)(C(F)C(O)(O)C(F)(F)F)C(F)(F)F | inactive | – |
| NCC(F)(F)C(F)(F)C(F)(F)C(F)(F)F | inactive | – |
| FC(F)(F)C(F)(F)C(F)(F)C(F)(F)C(F)(F)C(F)(F)I | inactive | – |

— PubChem BioAssay (EPA / NIEHS)
